LYPLA2 inh: LYPLA2 (human) inhibition in PME1 counter-screen; inhibition, % at 5.9 µM; recombinant LYPLA2, FP-Rh probe fluorescence polarization; 320,000 tested, 0.38% active; AID 2177; O95372;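 active = inhibition above the screen-wide mean plus 3 SD, limit set per campaign, cut at about 26% in these data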
LYPLA1 inh: counter-screen for PME1 inhibitors: inhibitors of human LYPLA1 | O75608 | recombinant LYPLA1, FP-Rh probe fluorescence polarization | inhibition, % at 5.9 µM | 320,000 tested, 0.16% active;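 active = inhibition above the mean of all tested compounds plus 3 SD, set per campaign, cut at about 14% in these data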;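 also: inhibitors block serine hydrolase probe labeling of LYPLA1 so polarization falls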
Target sequence (O75608 whole entry, looked up): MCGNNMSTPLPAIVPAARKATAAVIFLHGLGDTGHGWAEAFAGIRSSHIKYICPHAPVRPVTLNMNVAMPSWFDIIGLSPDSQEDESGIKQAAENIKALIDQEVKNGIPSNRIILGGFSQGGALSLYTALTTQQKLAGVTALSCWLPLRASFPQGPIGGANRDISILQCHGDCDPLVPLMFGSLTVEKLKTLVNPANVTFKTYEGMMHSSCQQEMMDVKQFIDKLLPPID
ZTA DNA inh: blocks Epstein-Barr virus ZTA, an EBNA-1 counter-screen | AID 2234 | ZTA-DNA binding, fluorescence polarization | inhibition, % at 11 µM | P03206 | 320,000 tested, 0.15% active; in the data active = inhibition above about 33%
EBNA-1 inh: blocks EBNA-1 binding to DNA | EBNA-1 DNA binding, fluorescence polarization | inhibition, % at 14.8 µM | 300,000 tested, 0.34% active; in the data active = inhibition above about 28%
LANA-H2A inh: blocks KSHV LANA binding to histone H2A/H2B | Q9QR71 | cell-free LANA-H2A/H2B peptide, fluorescence polarization | inhibition, % (no concentration beside the values) | 320,000 tested, 0.6% active | AID 2629; in the data active = inhibition mostly above about 10%, no sharp cut-off; inactive = mostly below about 6.7%
Large screens that a line does not name were inactive. The list is not random: actives were taken first. Their share in the collection is about 1.4%.

COc1ccccc1C(=O)Nc1ccc2c(c1)n(C)c(=O)n2C	none
O=C1OC(CC(=O)N(Cc2nnc(-c3ccccc3Cl)o2)C2CC2)c2ccccc21 (stereo unspecified)	LANA-H2A inh 20.3 (no result: EBNA-1 inh)
COc1ccc(/C(N)=N/OC(=O)N2CCOCC2)cc1	LANA-H2A inh 14
O=C(O)c1nn(CCOc2cccc(Br)c2)c(=O)c2ccccc12	none
COc1cc(NC(=O)CCCN2C(=O)NC(C)(C)C2=O)cc(OC)c1	none (no result: EBNA-1 inh)
C/C=C(\C)CN1CCC(n2nccc2NC(=O)c2ccc3c(c2)OCO3)CC1	LANA-H2A inh 75
O=C(N/C(=C\c1ccco1)C(=O)N1CCCC1CO)c1ccccc1 (stereo unspecified)	LANA-H2A inh 21.3
CC1CCC(C(C)C)C(OC(=O)Cn2c(-c3ccc(F)cc3)[n+](C)c3ccccc32)C1 (stereo unspecified)	none (no result: LANA-H2A inh)
COc1ccc(Cl)cc1NC(=O)c1ocnc1C	LANA-H2A inh 18
O=C(CNC(=O)N1CC(=O)Nc2ccccc21)NCCc1ccc(Cl)cc1	LANA-H2A inh 16.7
O=C(CC1SC(N2CCOCC2)=NC1=O)Nc1ccc(Cl)c(C(F)(F)F)c1 (stereo unspecified)	LANA-H2A inh 22 (no result: LYPLA2 inh, LYPLA1 inh, ZTA DNA inh, EBNA-1 inh)
COc1ccc(CCNC(=O)C(=O)NCC2CCCO2)cc1OC (stereo unspecified)	LANA-H2A inh 41
CC(=O)Nc1ccc(NC2CCCCC2NS(=O)(=O)c2ccc(Cl)cc2)cc1 (stereo unspecified)	none
Cc1cc(C)c(Nc2cc(S(=O)(=O)O)c(N)c3c2C(=O)c2ccccc2C3=O)c(C)c1	LYPLA2 inh 27, LYPLA1 inh 55, ZTA DNA inh 52, EBNA-1 inh 51
Cc1cc(C)c(C)c(C(=O)COC(=O)CNC(=O)CN2C(=O)c3ccccc3C2=O)c1C	none
O=c1[nH]c(/C=C\c2cccc(F)c2)nc(O)c1[N+](=O)[O-]	none
Cc1nc(C(=O)Nc2ccccc2Cl)cc2c1[nH]c1ccccc12	LANA-H2A inh 8.3
CCOC(=O)CNC(=O)C1(/C=C/c2ccccc2)CC(=O)N1c1ccc(C)cc1 (stereo unspecified)	none
CCOc1ccc(S(=O)(=O)N(C)c2ccc(OCC(=O)Nc3nc4ccccc4s3)cc2)cc1	none
Cc1cc(C)cc(NC(=O)CN2C(=O)NC(Cc3c[nH]c4ccccc34)C2=O)c1 (stereo unspecified)	none (no result: LYPLA2 inh, LYPLA1 inh, ZTA DNA inh, EBNA-1 inh)
S=C(Nc1cccc(Cl)c1)N(CCCN1CCCC1)Cc1cccn1Cc1ccc(Cl)cc1	none
O=C(CSc1nc2c([nH]c3ccccc32)c(=O)n1-c1ccccc1)N1CCOCC1	none
O=S(=O)(NCCSCc1ccc(Cl)cc1Cl)c1ccc2c(c1)OCCO2	none
CC(C)(C)C(=O)Nc1ccc(F)cc1[N+](=O)[O-]	LANA-H2A inh 12
O=S(=O)(N/N=C1\CCCc2ccccc21)c1ccccc1	LANA-H2A inh 14 (no result: EBNA-1 inh)
Cc1ccc(/C=C2\C(=N)N3N=C(CC(=O)N4CCOCC4)SC3=NC2=O)o1	LANA-H2A inh 18
O=C1CC(=O)C(n2cncn2)C(c2cccc(Cl)c2)C1 (stereo unspecified)	LANA-H2A inh 16
O=C(O)CCCN1C(=O)/C(=C/C=C/c2ccco2)SC1=S	ZTA DNA inh 88, EBNA-1 inh 45
O=C(CCCCCNC(=O)N1CCn2c1nc1ccccc12)NCCc1ccccc1	none
CNc1nc(-c2ccc(S(=O)(=O)N3CCCCC3)cc2)cs1	LANA-H2A inh 15 (no result: EBNA-1 inh)
Cc1nnc(NC(=O)CSc2nnc3ncccn23)s1	none
O=C(CSc1nc2c([nH]c3ccccc32)c(=O)n1-c1cccc(Cl)c1)N1CCOCC1	EBNA-1 inh 37.3
CCCc1c(C(=O)OCC)[nH]c2c1C(=O)CCC2	LANA-H2A inh 36
COc1ccc(OCC(=O)N2c3ccc(C)cc3C3CN(C)CCC32)cc1 (stereo unspecified)	LANA-H2A inh 25
COC(=O)c1c(N2C(=O)[C@H]3[C@@H](C2=O)[C@]2(C(=O)Nc4ccc(C)cc42)N2CCC[C@@H]32)sc(C)c1C	none
COCC(=O)N1CCC(n2nccc2NC(=O)CCOc2ccccc2)CC1	none
COCCn1c(=NC(=O)CN2C(=O)CCC2=O)sc2cc(S(N)(=O)=O)ccc21	none
COc1ccc(N=Nc2nc3cc(Br)c(Br)cc3n2C)c(OC)c1	LANA-H2A inh 102
COc1ccccc1NC(=O)CSc1nnnn1-c1ccc(F)cc1	none
CC(=O)Nc1ccc(Nc2ccc3c4c(cc(=O)n3C)-c3ccccc3C(=O)c24)cc1	none

Screens: PubChem BioAssay, several laboratories
